Rows were chosen to be rich in hits. Some 3.5% of all compounds tested hit in one or more screens of this group.
KDM4E inh – qHTS Assay for Inhibitors of Human Jumonji Domain Containing 2E (JMJD2E); JMJD2E catalytic domain, FDH-coupled NADH fluorescence (FDH is formaldehyde dehydrogenase); Lysine-specific demethylase 4E (Homo sapiens), B2RXH2; 1.6% of 230,000 active; Potency, µM (series often up to 57.1 µM), inactives show at the top dose activity change, negative = inhibition, actives largely listed as inhibitors; AID 2147, 2009; active = well fitted inhibition curve with a large enough effect, not every such curve was filed as active; inconclusive = small, poorly fitted or top-dose-only effect, or another doubt; inactive = no such curve, though single readings can be large or run the other way;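 note: 0% = wells with enzyme and -100% = buffer wells without enzyme; nearly all actives have a fitted effect of over 50% in size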
Target sequence (B2RXH2 1-337 limits assumed): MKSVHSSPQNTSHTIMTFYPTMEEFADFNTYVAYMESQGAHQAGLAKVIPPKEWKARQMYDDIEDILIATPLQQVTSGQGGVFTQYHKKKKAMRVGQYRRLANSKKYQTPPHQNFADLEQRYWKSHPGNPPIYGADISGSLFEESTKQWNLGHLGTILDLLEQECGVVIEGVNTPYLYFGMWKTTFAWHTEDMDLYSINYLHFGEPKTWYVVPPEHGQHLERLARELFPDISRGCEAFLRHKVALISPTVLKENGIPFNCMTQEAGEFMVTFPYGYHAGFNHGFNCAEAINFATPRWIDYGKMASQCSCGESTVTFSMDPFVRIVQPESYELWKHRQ
Tau fluor cs – Counterscreen qHTS for Inhibitors of Tau Fibril Formation, Fluorescence Polarization. tau K18 P301L Alexa594 fluorescence, heparin fibrillization. AID 1463, 2008. Potency, µM (highest dose often 57.7 µM), for the others: at the top dose activity change, negative = decrease. 0.93% of 280,000 active; note: nearly all actives have a fitted effect of over 55% in size
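Human tau K18 P301L (15 uM unlabeled, 0.24 uM Alexa 594-labeled) in 100 mM sodium acetate pH 7 with 20 uM heparin, 6 hr at 37 C. ThT 30 uM added, 1 hr ambient; Alexa 594 FP and total fluorescence read at 555/632 nm.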
TexasRed fluor – Total Fluorescence Counterscreen for Inhibitors of the Interaction of Thyroid Hormone Receptor and Steroid Receptor Coregulator 2. Potency, µM (highest dose often 106 µM), without a hit: top-dose fluorescence change, negative = quenching. TRb/SRC2 Texas Red total fluorescence interference. 0.29% of 280,000 active. AID 1479, 2009; active = well fitted curve in either direction with a large enough effect; inconclusive = small, poorly fitted or top-dose-only effect
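Human TRβ ligand-binding domain (0.6 uM) and Texas Red SRC2 peptide (20 nM) in Tris buffer with 1 uM T3 and 5% DMSO were incubated with pinned compound for 5 hr at ambient temperature. Total fluorescence was computed as S + 2P (555/632 nm).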
Tau FP inhib – qHTS for Inhibitors of Tau Fibril Formation, Fluorescence Polarization; Potency, µM (top dose mostly 57.7 µM), for the others: at the top dose activity, negative = inhibition, usual class: inhibitors; K18 P301L tau heparin fibrillization, Alexa594 FP, 6 h; 0.39% of 280,000 active; note: nearly all actives have a fitted effect of over 55% in size
Target sequence (P10636 561-689 P618L limits assumed): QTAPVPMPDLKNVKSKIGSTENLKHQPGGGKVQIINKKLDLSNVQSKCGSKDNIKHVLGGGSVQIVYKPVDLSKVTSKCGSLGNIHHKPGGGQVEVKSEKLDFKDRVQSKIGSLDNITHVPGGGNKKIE
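Human K18 P301L fragment (15 uM unlabeled plus 0.24 uM Alexa 594-labeled) in 100 mM sodium acetate pH 7 with compound, aggregation induced by 20 uM heparin for 6 hr at 37 C. ThT (30 uM) added for 1 hr, then Alexa 594 FP read.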
Tau ThT inhib – qHTS for Inhibitors of Tau Fibril Formation, Thioflavin T Binding. recombinant tau K18 P301L (four-repeat tau fragment), heparin-induced fibrillization, ThT fluorescence. AID 1460, 2008. 2.1% of 270,000 active. Potency, µM (series often up to 57.4 µM), for inactives: top-dose activity, negative = inhibition, hits mostly inhibitors; note: nearly all actives have a fitted effect of over 55% in size
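Tau K18 P301L fragment (15 uM unlabeled plus 0.24 uM Alexa 594-labeled) in 100 mM sodium acetate pH 7 with compound, fibrillization induced by 20 uM heparin for 6 hr at 37 C. Thioflavin T (30 uM) added, fluorescence read after 1 hr (ex 450, em 510 nm).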
TRb-SRC2 inh – qHTS for Inhibitors of the Interaction of Thyroid Hormone Receptor and Steroid Receptor Coregulator 2; Thyroid hormone receptor beta (Homo sapiens), P10828; TRbeta-SRC2 peptide binding, fluorescence polarization; receptor liganded with 1 µM T3; Potency, µM (highest dose often 106 µM), without a hit: at the top dose activity change, negative = inhibition, most hits filed as inhibitors; 0.065% of 280,000 active;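 note: plate controls were bound peptide for no effect and peptide without receptor for full effect; nearly all actives have a fitted effect of over 50% in size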
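Each compound concentration gave % activity, normalized to unbound and bound Texas Red SRC2 controls, from polarization read after 5 hr ambient incubation with T3-loaded human TRb LBD.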
* = called active by the depositor; u = inconclusive; x = no result given; [ ] = dose if it differs, or a comment. Unless noted, calls come from the whole dose curve; as a rule, active = well fitted curve in the direction sought with a large enough effect; inconclusive = small, poorly fitted or top-dose-only effect, or another doubt; inactive = no such curve, though single readings can be large; an effect the other way counts as inactive or inconclusive. Unless noted, % is set by controls: 0 for no effect and ±100 for the full control effect; potency is the fitted concentration of half-maximal effect.

SMILES	KDM4E inh	Tau fluor cs	TexasRed fluor	Tau FP inhib	Tau ThT inhib	TRb-SRC2 inh
CC1(OC(=O)CCc2ccccc2)C(=O)C=C2C=C(c3ccc(C#N)cc3)N(C(CO)CO)C=C2C1=O (stereo unspecified)	3.5µM*	-12%[11.6 µM]	-4%[11.2 µM]	u	u	2%[11.2 µM]
S=c1[nH]nc(-c2ccccc2)n1/N=C/c1ccc(-c2ccccc2Cl)o1	-11%	-27%	-4%	-10%	-12%	4%
Cc1ccc(N2CCN(C(=O)CN3C(=O)c4ccccc4C3=O)CC2)cc1	2%	-10%	-2%	5%	-9%	-3%
COc1ccc(NC(=O)COC(C)=O)cc1OC	3%	-4%	1%	-5%	-7%	4%
COc1ccc(-c2cn3c(n2)sc2cc(C(=O)NCCc4ccccc4)ccc23)cc1	x	-5%	u	9%	-14%	-4%
CN(Cc1ccccc1)C(=O)c1ccccc1NC(=O)c1ccco1	-6%	4%	-7%	13%	-3%	-3%
O=C(/C=C/c1ccc(O)c(O)c1)OC1C(O)CC(OC(=O)/C=C/c2ccc(O)c(O)c2)(C(=O)O)CC1O (stereo unspecified)	3.2µM*	-13%	-1%	0%	-17%	3%
CNC(=S)N(CCc1c(C)[nH]c2ccc(Cl)cc12)Cc1cccs1	14%	16µM*[quencher]	-2%	u	-12%	4%
C/C(=N/Nc1cc(-c2ccccc2)nc(-c2ccccc2)n1)c1ccc(O)cc1	u	7.1µM*[quencher]	-2%	u	u	7%
CCSc1n[nH]c(=S)s1	25µM*	-5%	1%	-10%	-3%	1%
CCNC(=O)N1C(=O)C2(OCCO2)c2cc(Br)ccc21	2%	-9%	-1%	-4%	2%	-3%
O=C(NCCc1ccccc1)c1nnc(Cc2cccc(F)c2)o1	x	-29%	0.0056µM*[quencher]	-4%	-15%	-23%
Cc1ccc2[nH]c(=O)c(C(c3nnnn3CC3CCCO3)N3CCc4ccccc4C3)cc2c1 (stereo unspecified)	u	-24%	-1%	u	32µM*	-4%
CCn1cc2nc(SCC(=O)Nc3ccc(OC)c(Cl)c3)n(Cc3ccc(OC)cc3)c(=O)c2n1	x	-19%	3.5µM*[quencher]	-11%	9%	u
O=C(O)c1cc(-c2ccc(/C=N/Nc3ccc(Cl)cc3)o2)ccc1Cl	u	11µM*[quencher]	-6%	2%	8.9µM*	1%
N#C/C(=N\Nc1ccc(Cl)cc1)C(=O)c1ccsc1	1%	u	-10%	3%	5µM*	-4%
CCOc1cc(C2C(C(=O)OC)=C(C)NC3=C2C(=O)c2ccccc23)cc(Br)c1OCC (stereo unspecified)	x	4µM*[quencher]	-3%	u	u	4%
NC(=S)NNc1cccc2cccnc12	-8%	u	-6%	7.9µM*	3.5µM*	-3%
Cc1coc2c1C(=O)C(=O)c1c-2ccc2c(C)cccc12	-5%	-28%	-7%	u	2µM*	-21%
COc1ccc(S(=O)(=O)N2CCCC2C(=O)Nc2nc3c(s2)CCCC3)cc1 (stereo unspecified)	0%	-13%	-1%	4%	-4%	-13%
CC1(C)C(=O)NC2=C1C(=O)C(=O)c1ccccc12	u	-28%	-27%	u	18µM*	u
Cc1cc(N)n(-c2ccc(Oc3ccccc3)c(S(=O)(=O)O)c2)n1	0%	6%	-1%	4%	-18%	-5%
Cn1c(=O)oc2cc(S(=O)(=O)Nc3ccccc3)ccc21	-2%	-8%	-2%	0%	-6%	2%
COc1cc(NC(=O)Cn2c(=O)n(Cc3ccco3)c(=O)c3sc4ccccc4c32)cc(OC)c1	x	2%	1%	u	7%	-6%
COC(=O)c1ccccc1NC(=O)Cn1c(=O)cc(-c2ccccc2)c2c(C)nn(C)c21	x	1%	-9%	-4%	5%	4%
SMILES	KDM4E inh	Tau fluor cs	TexasRed fluor	Tau FP inhib	Tau ThT inhib	TRb-SRC2 inh
COc1ccc(C2C=C(Nc3ccccc3)C(=O)N2c2ccccc2)cc1OC (stereo unspecified)	u	-25%	0%	u	13µM*	-5%
N=C1/C(=C\c2ccc(OCc3ccccc3)cc2)C(=O)N=C2SC(N3CCCC3)=NN12	-29%	u	-7%	-8%	4µM*	0%
COc1ccc(Br)cc1C1NC(=O)c2c(sc3c2CCN(C)C3)N1 (stereo unspecified)	u	4%	6%	-4%	-14%	-6%
O=CN(/C=C1\Sc2ccccc2C1=O)Cc1ccccc1	u	-22%	16%	11%	u	22%
CC(=O)Nc1nc2cc3c(cc2s1)OCO3	1%	5%	-5%	8%	-5%	5%
CC(=O)c1sc2nc(-c3cccs3)ccc2c1N	u	u	-5%	-16%	16µM*	-1%
C=C(C)CNC(=S)NNC(=O)c1cc(C)oc1C	1%	-4%	2%	9%	-6%	-10%
CN(C)c1ccc(/C=C/C(=O)c2ccccc2O)cc1	-13%	u	-2%	u	4µM*	8%
O=C(CNC1CCCC1)Nc1ccc(N2CCCCCC2)cc1	8.9µM*	-6%	-4%	0%	-5%	-6%
CCOC(=O)c1cc2sccc2n1CC(=O)N1c2ccccc2CC1C (stereo unspecified)	9%	8%	1%	0%	11%	12%
COc1ccc(-c2nc(-c3ccccc3)[nH]c(=O)c2C#N)cc1	-9%	-9%	0%	-4%	-6%	1%
CSC(=NC#N)N1CCN(C(=NC#N)SC)CC1	u	3%	0%	4%	6%	1%
Cc1cc(Cl)ccc1NC(=O)CCn1nc(C)c2c(C)n(-c3ccccc3)nc2c1=O	x	9%	-1%	2%	14%	-2%
COc1ccc(CS(=O)(=O)CC2(O)CCN(C(=O)c3cccc(C(F)(F)F)c3)CC2)cc1	5%	6%	-1%	5%	6%	5%
CC(C)OP(=O)(c1ccc(N(C)C)cc1)C(Nc1ccccc1)c1ccccc1 (stereo unspecified)	-9%	-18%	0%	13%	-17%	-2%
N#C/C(=C/c1ccc(N2CCCC2)c([N+](=O)[O-])c1)c1nc2ccccc2[nH]1	3%	u	0%	-13%	2.5µM*	-9%
COC(=O)C1=C(O)/C(=C\c2cc(C)n(-c3ccc(F)cc3)c2C)N=C1C	u	-23%	-1%	0%	u	-1%
O=C(NN=C1c2ccccc2-c2ccccc21)c1ccccc1Br	-3%	4%	-1%	-1%	7%	4%

From PubChem BioAssay
